Methyltransferases = Primary Screen for Target Class Profiling of Small Molecule Inhibitors of Methyltransferases; purified enzyme, MTase-Glo SAH luminescence; hits give low values; calls only at 40 µM; 25,000 tested, 3.9% active; AID 1745853, 2022; call rule not given here
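Each enzyme was assayed with SAM and its substrate. SAH formation detected by MTase-Glo luminescence; single-point 40 uM screen[…].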
Of the large screens only hits and unclear results are named; the others gave an inactive call; ! = not confirmed by another sample. Shown is part of a subset that was picked to be rich in hits.

CCOC(=O)c1cc2n(n1)CC(C)(C(=O)NC1CCCCC1)N(Cc1ccccc1F)C2=O (stereo not given)	none
COc1ccccc1-c1ccc(C(=O)N2CCC(C(=O)Nc3ccccc3Cl)CC2)cc1	none
CN1CCN(C(=O)c2ccc(Nc3nccc(-c4cccs4)n3)cc2Cl)CC1	Methyltransferases active
CCC(C)NC(=O)c1ccc2c(=O)n(C(C)C)c3nn(CC(=O)c4cccc(OC)c4)c(=O)n3c2c1 (stereo not given)	none
COC(=O)C1=COC(O[C@@H]2O[C@H](CO)[C@@H](O)[C@H](O)[C@H]2O)C2C(C)C(=O)CC12 (stereo not given in full)	none
O=C(/C=C/c1ccc(O)cc1)OC[C@@]1(O)C=C[C@@H]2C(C(=O)O)=CO[C@@H](O[C@@H]3O[C@H](CO)[C@@H](O)[C@H](O)[C@H]3O)[C@@H]21	Methyltransferases active
Cc1cc2c(cc3n2CC(C)(C(=O)NC2CCCCCCC2)N(Cc2ccc(Cl)cc2)C3=O)o1 (stereo not given)	none
C=C1C(=O)O[C@@H]2[C@H]1[C@H](O)C[C@]1(C)[C@@H](O)CC=C(C)[C@@H]21	none
CCOc1ccc(Nc2nc3c(S(=O)(=O)c4ccccc4)nnn3c3ccccc23)cc1	none
CCCn1c(=O)c2ccc(Cl)cc2n2c(SCC(=O)Nc3ccc(C)cc3Cl)nnc12	none
Cc1nn(C)c(=O)n1C1CCN(S(=O)(=O)c2cccs2)CC1	none
Cc1ccc(NC(=O)N2CCn3cccc3C2C(C)C)c(Cl)c1 (stereo not given)	none
CCN(CC)CCCNC(=O)CCc1nnc2n(Cc3ccc(Cl)cc3)c(=O)c3ccccc3n12	Methyltransferases active
CC(C)CNC(=O)c1ccc2c(=O)n(C(C)C)c3nn(CC(=O)Nc4ccc(C(C)C)cc4)c(=O)n3c2c1	none
Cc1ccc(CNC(=O)CCc2nnc3n(Cc4ccc(Cl)cc4)c(=O)c4ccccc4n23)cc1	none
COc1ccccc1N1CCN(C(=O)CCCc2nnc3n4nc(-c5ccccc5)nc4c4ccccc4n23)CC1	none
C[C@@H]1O[C@@H](OC[C@H]2O[C@@H](OCc3ccccc3)[C@H](O)[C@@H](O)[C@@H]2O)[C@H](O)[C@H](O)[C@H]1O	Methyltransferases active
O=C(/C=C/c1ccccc1)OC[C@H]1O[C@@H](OC(=O)c2cc(O)c(O)c(O)c2)[C@H](O)[C@@H](O)[C@@H]1O	Methyltransferases active
CCC(=O)N1CCCCCCNC(=O)[C@@H]2C[C@@H](C(=O)N3CCN(c4ccccn4)CC3)C[C@@H]21	none
CCN1CCN(Cc2ccc(NC(=O)c3ccc(C)c(NC(=O)c4cncc(-c5cccs5)c4)c3)cc2C(F)(F)F)CC1	none
Cn1c(=O)c2ccc(C(=O)NC3CCCC3)cc2n2c(=O)n(Cc3ccccc3F)nc12	none
CCOC(=O)c1cc2n(n1)CC(C)(C(=O)NC1CCCCCC1)N(c1cccc(F)c1)C2=O (stereo not given)	none
CC1CCN(CCCNC(=O)CCc2nnc3n(Cc4ccccc4)c(=O)c4ccccc4n23)CC1	Methyltransferases active
CCOc1ccc(CN2C(=O)c3cc4oc(C)cc4n3CC2(C)C(=O)NC2CCCCCC2)cc1 (stereo not given)	none
Cn1c(=O)c2ccc(C(=O)NC3CCCC3)cc2n2c(SCC(=O)Nc3cccc(Cl)c3)nnc12	none
COc1ccc(CNC(=O)c2cc3n(n2)CC(C)(C(=O)NC2CCCC2)N(C)C3=O)c(OC)c1 (stereo not given)	none
Cc1ccc(CCN2C(=O)CSc3c(c4ccccc4n3C)C2C(=O)NCCC(C)C)cc1 (stereo not given)	none
Cc1[nH]c(=O)c(C#N)cc1-c1ccc2nccn2c1	Methyltransferases active
Cn1c(=O)c2ccc(C(=O)NC3CCCCC3)cc2n2c(=O)n(Cc3ccc(Cl)cc3)nc12	none
COC(=O)Nc1nc2ccc(C(=O)c3cccs3)cc2[nH]1	none
Cc1ccc(S(=O)(=O)/C=C/C#N)cc1	Methyltransferases active!
CC1=CCC(O)C2(C)CCC3C(C)C(=O)OC3C12 (stereo not given)	Methyltransferases active
COc1ncc(-c2ccc3nccc(-c4ccnnc4)c3c2)cc1NS(=O)(=O)c1ccc(F)cc1F	Methyltransferases active
COc1ccccc1CNC(=O)CCc1nnc2n(Cc3ccccc3)c(=O)c3ccccc3n12	none
CCC(C)NC(=O)c1ccc2c(=O)n(C)c3nn(CC(=O)Nc4ccccc4C)c(=O)n3c2c1 (stereo not given)	none
O=C(CSc1nnc2n(Cc3ccc(F)cc3)c(=O)c3ccccc3n12)Nc1ccccc1F	none
CCOc1ccc(C(=O)Cn2nc3n(C)c(=O)c4ccc(C(=O)NC5CCCC5)cc4n3c2=O)cc1	none
CC(=O)Nc1c2n(c3ccc(F)cc13)CC(C)(C(=O)NCCC(C)C)N(Cc1cccs1)C2=O (stereo not given)	none
CN1CCc2c(c3ccccc3n2Cc2ccc(C(=O)NO)cc2)C1	Methyltransferases active!
C[C@H](Oc1cc(-c2cnn(C3CCNCC3)c2)cnc1N)c1c(Cl)ccc(F)c1Cl	Methyltransferases active
CCCN1C(=O)c2c(C(=O)Nc3cc(C)ccc3C)ncn2CC1(C)C(=O)NCc1ccc(OC)cc1 (stereo not given)	none
CCc1cc2c(cc3n2CC(C)(C(=O)NC2CCCCC2)N(Cc2ccc(F)cc2)C3=O)s1 (stereo not given)	none
CCCN1C(=O)c2c(C(=O)NCc3ccccc3C)ncn2CC1(C)C(=O)NCCC(C)C (stereo not given)	none
O=C(Nc1ccc(F)cc1)c1ccnc2[nH]ccc12	none
COCCCN1C(=O)c2cc3ccc(OC)cc3n2CC1(C)C(=O)NC1CCCCC1 (stereo not given)	none
CCOc1ccccc1NC(=O)N1Cc2c(sc3c2CCCC3)-n2cccc2C1c1cccc(OC)c1 (stereo not given)	none
COc1ccc2cc3n(c2c1)CC(C)(C(=O)NC1CCCCC1)N(CCN1CCCCC1C)C3=O (stereo not given)	none
Cc1ccc(-c2n[nH]n3c2nc(=O)c2ccc(C(=O)NCCc4ccccc4)cc23)cc1	none
Cc1cccc(NC(=O)N2CCn3cccc3C2C(C)C)c1C (stereo not given)	none
CC(CN(C)C)CN1c2ccccc2CCc2ccccc21 (stereo not given)	none
CN1C(=O)c2cc(C(=O)NCc3ccc(F)cc3)nn2CC1(C)C(=O)NC1CCCCC1 (stereo not given)	none
C=CC(C)(CCC=C(C)C)O[C@@H]1O[C@H](CO)[C@@H](O)[C@H](O)[C@H]1O (stereo not given in full)	none
CCOC(=O)c1cc2n(n1)CC(C)(C(=O)NC1CCCCC1)N(Cc1ccc(OC(C)C)cc1)C2=O (stereo not given)	none
Cc1ccccc1CSc1nnc2n(CCC(C)C)c(=O)c3ccccc3n12	none
O=C(NCc1ccc2c(c1)OCO2)c1ccc2c(=O)[nH]c3c(C(=O)NCC4CCCO4)sc(=S)n3c2c1 (stereo not given)	none
Cc1cccc(CNC(=O)C2(C)Cn3cnc(C(=O)N4CCOCC4)c3C(=O)N2C2CC2)c1 (stereo not given)	none
COc1ccc(/C=C/C(=O)O[C@@H]2[C@@H](O)[C@@H](O)[C@H](O[C@H]3[C@@H]4C=CO[C@@H](O[C@@H]5O[C@H](CO)[C@@H](O)[C@H](O)[C@H]5O)[C@@H]4[C@@]4(CO)O[C@@H]34)O[C@H]2C)cc1	none
CC1=CC(=O)C2(OC3OC(C)C(O)C(OC(=O)/C=C/c4ccccc4)C3O)C=COC(OC3OC(CO)C(O)C(O)C3O)C12 (stereo not given)	Methyltransferases active
Cn1c2c(c3ccccc31)C(C(=O)NCc1ccccc1)N(C1CCCCCC1)C(=O)CS2 (stereo not given)	none
COCCCNC(=O)C1(C)Cn2nc(-c3ccccc3)cc2C(=O)N1c1ccc(C)cc1C (stereo not given)	none
CC(C)n1nc(C#Cc2ccccc2)c2c(N)ncnc21	none
CCCN1CCN(CCCN2C(=O)c3cc4occc4n3CC2(C)C(=O)NC2CCCCC2)CC1 (stereo not given)	none
C=C[C@H]1[C@H](O[C@@H]2O[C@H](CO)[C@@H](O)[C@H](O)[C@H]2O)OC=C(C(=O)OC)[C@H]1C[C@@H]1N[C@H](C(=O)O)Cc2c1[nH]c1ccccc21	none
COCCCNC(=O)c1cc2n(n1)CC(C)(C(=O)NCc1ccc(F)cc1)N(C)C2=O (stereo not given)	none
CCOc1ccc(CCNC(=O)c2cc3n(n2)CC(C)(C(=O)NC2CCCC2)N(CC)C3=O)cc1 (stereo not given)	none
